This passage reports binding signal results from paper PMC8384837, “Expanding the binding specificity for RNA recognition by a PUF domain”.

Numbering of substitutions follows the chain as printed.

Holding throughout (test): yeast three-hybrid, YBZ-1, SC-Leu-His + 0.5 mM 3-AT, 4 days
Details in all cases: tags: N-Gal4 AD-HA kept; label: inside an RPR1-promoter hybrid RNA with tandem MS2 sites; ssRNA

The target of one assay is PUM1 PUF domain R3-GNE (Homo sapiens, UniProt Q14671 828-1176, C935G;R936N;Q939E). The procedure, abridged: (§1)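 Pumilio-1 PUF domain libraries, randomized (NNK) at the three base-contacting residues of each repeat, were co-expressed with matching RNA elements from a centromeric plasmid in strain YBZ-1 (LexA–MS2 coat fusion, HIS3 reporter). Transformants were plated on SC-Leu (input) and SC-Leu-His + 0.5 mM 3-AT (selection) for four days, and repeat regions were PCR-amplified and Illumina-sequenced. The interaction score is the log2 change in variant frequency from input to selection, with pseudocount 1 where absent.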

The target in a further assay is PUM1 PUF domain R3-IYS (Homo sapiens, UniProt Q14671 828-1176, C935I;R936Y;Q939S). In outline:
as §1

Another assay addresses PUM1 PUF domain R8-KKF (Homo sapiens, UniProt Q14671 828-1176, N1122K;Y1123K;Q1126F). In outline: as §1
The target of another assay is PUM1 PUF domain R8-CHR (Homo sapiens, UniProt Q14671 828-1176, N1122C;Y1123H;Q1126R). In outline: as §1
The target of a further assay is PUM1 PUF domain R8-LYG (Homo sapiens, UniProt Q14671 828-1176, N1122L;Q1126G). The procedure, abridged: as §1
For a further assay, the target named is PUM1 PUF domain R5-FRQ (Homo sapiens, UniProt Q14671 828-1176, C1007F). The procedure, abridged: as §1
The next assay deals with PUM1 PUF domain R5-RCI (Homo sapiens, UniProt Q14671 828-1176, C1007R;R1008C;Q1011I). In outline: as §1
The next assay addresses PUM1 PUF domain R5-GWW (Homo sapiens, UniProt Q14671 828-1176, C1007G;R1008W;Q1011W). In outline: as §1
In the next assay the target is PUM1 PUF domain R5-GFY (Homo sapiens, UniProt Q14671 828-1176, C1007G;R1008F;Q1011Y). In outline:
as §1

In the next assay the target is PUM1 PUF domain R3-ARL (Homo sapiens, UniProt Q14671 828-1176, C935A;Q939L). In outline: as §1
For a further assay, the target named is PUM1 PUF domain R3-RNP (Homo sapiens, UniProt Q14671 828-1176, C935R;R936N;Q939P). In outline: as §1
In a further assay the target is PUM1 PUF domain R4-QRG (Homo sapiens, UniProt Q14671 828-1176, N971Q;H972R;Q975G). In outline:
as §1

In a further assay the target is T1, PUM1 PUF domain R6-FYC (Homo sapiens, UniProt Q14671 828-1176, N1043F;Q1047C).
T1 sequence: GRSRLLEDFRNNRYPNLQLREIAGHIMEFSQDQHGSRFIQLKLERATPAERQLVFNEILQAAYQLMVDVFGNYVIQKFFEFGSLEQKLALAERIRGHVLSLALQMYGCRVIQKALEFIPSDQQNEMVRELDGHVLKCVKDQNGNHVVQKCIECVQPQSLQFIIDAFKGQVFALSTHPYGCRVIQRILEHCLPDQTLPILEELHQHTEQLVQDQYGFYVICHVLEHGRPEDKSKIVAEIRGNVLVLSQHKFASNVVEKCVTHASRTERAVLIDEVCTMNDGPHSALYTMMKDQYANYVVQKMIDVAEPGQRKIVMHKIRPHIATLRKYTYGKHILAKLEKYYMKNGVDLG
In outline:
as §1

In a further assay the target is T2, PUM1 PUF domain R6-TFR (Homo sapiens, UniProt Q14671 828-1176, N1043T;Y1044F;Q1047R).
T2 sequence: T1 sequence with F216T, Y217F, C220R
In outline:
as §1

The next assay has as its target PUM1 PUF domain R1-RKS (Homo sapiens, UniProt Q14671 828-1176, S863R;R864K;Q867S). The procedure, abridged:
as §1

For another assay, the target named is PUM1 PUF domain R1-RQN (Homo sapiens, UniProt Q14671 828-1176, S863R;R864Q;Q867N). In outline: as §1
A further assay addresses PUM1 PUF domain R1-RIT (Homo sapiens, UniProt Q14671 828-1176, S863R;R864I;Q867T). In outline:
as §1

The target of a further assay is PUM1 PUF domain R7-RSG (Homo sapiens, UniProt Q14671 828-1176, S1079R;N1080S;E1083G). The procedure, abridged: as §1
Another assay deals with PUM1 PUF domain R2-QWW (Homo sapiens, UniProt Q14671 828-1176, N899Q;Y900W;Q903W). The procedure, abridged: as §1

Take “GGCUAGAACUAGUGGAUCCCCCGGCGCCCGGCGGCUCGAGCCCGGGUAAGUGUAAGUAGUCUGCAUGCCGCCGGGCGCCAUGCCUGCAGGUCGACUCUAGAAAACAUG”: the results for the binding signal in the assay with PUM1 PUF domain R3-GNE and with PUM1 PUF domain R3-IYS were 2.22 log2 enrichment (interaction score) and 4.72 log2 enrichment (interaction score), respectively.
In the case of “GGCUAGAACUAGUGGAUCCCCCGGCGCCCGGCGGCUCGAGCCCGGGUAAGCGUAAAUAGUCUGCAUGCCGCCGGGCGCCAUGCCUGCAGGUCGACUCUAGAAAACAUG”, the binding signal in the assay with PUM1 PUF domain R8-KKF was 3 log2 enrichment (interaction score); with PUM1 PUF domain R8-CHR, 4.19 log2 enrichment (interaction score); with PUM1 PUF domain R8-LYG, 2.57 log2 enrichment (interaction score).
“GGCUAGAACUAGUGGAUCCCCCGGCGCCCGGCGGCUCGAGCCCGGGUAAGUGUCAAUAGUCUGCAUGCCGCCGGGCGCCAUGCCUGCAGGUCGACUCUAGAAAACAUG”: the binding signal with PUM1 PUF domain R5-FRQ is 2.71 log2 enrichment (interaction score); in the assay with PUM1 PUF domain R5-RCI, 2.64 log2 enrichment (interaction score).
In the case of “GGCUAGAACUAGUGGAUCCCCCGGCGCCCGGCGGCUCGAGCCCGGGUAAGUGUUAAUAGUCUGCAUGCCGCCGGGCGCCAUGCCUGCAGGUCGACUCUAGAAAACAUG”, the binding signal in the assay with PUM1 PUF domain R5-GWW was 6.66 log2 enrichment (interaction score); with PUM1 PUF domain R5-GFY it was 2.65 log2 enrichment (interaction score).
Turning to “GGCUAGAACUAGUGGAUCCCCCGGCGCCCGGCGGCUCGAGCCCGGGUAAGUGUAAUUAGUCUGCAUGCCGCCGGGCGCCAUGCCUGCAGGUCGACUCUAGAAAACAUG”, the binding signal was 1.22 log2 enrichment (interaction score) with PUM1 PUF domain R3-ARL and 4.2 log2 enrichment (interaction score) in the assay with PUM1 PUF domain R3-RNP.
As to “GGCUAGAACUAGUGGAUCCCCCGGCGCCCGGCGGCUCGAGCCCGGGUAAGUGUAAAUAGUCUGCAUGCCGCCGGGCGCCAUGCCUGCAGGUCGACUCUAGAAAACAUG”, the binding signal was 3.6 log2 enrichment (interaction score) with PUM1 PUF domain R3-ARL; 2.18 log2 enrichment (interaction score) with PUM1 PUF domain R8-CHR; 3.75 log2 enrichment (interaction score) with PUM1 PUF domain R4-QRG; 3.33 log2 enrichment (interaction score) with PUM1 PUF domain R6-FYC; 0.62 log2 enrichment (interaction score) in the assay with PUM1 PUF domain R8-LYG; 3.55 log2 enrichment (interaction score) with PUM1 PUF domain R5-GFY. In the assay with PUM1 PUF domain R6-TFR, the binding signal was 5.59 log2 enrichment (interaction score).
As for “GGCUAGAACUAGUGGAUCCCCCGGCGCCCGGCGGCUCGAGCCCGGGUAAGUGUAAAUUGUCUGCAUGCCGCCGGGCGCCAUGCCUGCAGGUCGACUCUAGAAAACAUG”, the binding signal with PUM1 PUF domain R1-RKS is 4.69 log2 enrichment (interaction score).
Consider “GGCUAGAACUAGUGGAUCCCCCGGCGCCCGGCGGCUCGAGCCCGGGUAAGUGUAAAUCGUCUGCAUGCCGCCGGGCGCCAUGCCUGCAGGUCGACUCUAGAAAACAUG”, for which the binding signal was 4.56 log2 enrichment (interaction score) in the assay with PUM1 PUF domain R1-RQN and 5.29 log2 enrichment (interaction score) with PUM1 PUF domain R1-RIT.
For the sequence “GGCUAGAACUAGUGGAUCCCCCGGCGCCCGGCGGCUCGAGCCCGGGUAAGUUUAAAUAGUCUGCAUGCCGCCGGGCGCCAUGCCUGCAGGUCGACUCUAGAAAACAUG”, the binding signal with PUM1 PUF domain R7-RSG is 2.86 log2 enrichment (interaction score).
Still for that read-out and setting: for “GGCUAGAACUAGUGGAUCCCCCGGCGCCCGGCGGCUCGAGCCCGGGUAAGUCUAAAUAGUCUGCAUGCCGCCGGGCGCCAUGCCUGCAGGUCGACUCUAGAAAACAUG” the value was 0.33 log2 enrichment (interaction score).
Consider “GGCUAGAACUAGUGGAUCCCCCGGCGCCCGGCGGCUCGAGCCCGGGUAAGUGUAAAGAGUCUGCAUGCCGCCGGGCGCCAUGCCUGCAGGUCGACUCUAGAAAACAUG”, for which, in the assay with PUM1 PUF domain R2-QWW, the binding signal is 5.58 log2 enrichment (interaction score).
In the case of “GGCUAGAACUAGUGGAUCCCCCGGCGCCCGGCGGCUCGAGCCCGGGUAAGUGCAAAUAGUCUGCAUGCCGCCGGGCGCCAUGCCUGCAGGUCGACUCUAGAAAACAUG”, the binding signal in the assay with PUM1 PUF domain R6-TFR was 5.38 log2 enrichment (interaction score).
